# From the supplement of paper PMC6897291
# “And” between values parts separate entries of the source, which are not always exact repeats. Equal values may be shown once.
# Test system: RIVA
# Assay: growth inhibition by drug plus 177Lu-lilotomab satetraxetan (1 - RLU/untreated control) (fraction); higher = stronger inhibition
# Conditions: 177Lu-lilotomab satetraxetan 0.5 ug/ml
# Experimental: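 RIVA (RI-1) ABC-DLBCL cells were pretreated or not for 18 h with 0.5 ug/ml 177Lu-lilotomab satetraxetan (600 MBq/mg), washed and seeded (3000 cells/well) on 384-well plates pre-printed with the Selleck Cambridge Cancer Compound library. Viability was read by RealTime-Glo luminescence on days 3-6 after seeding. Effect = 1 - RLU/mean RLU of the 48 untreated no-drug control wells per plate; Bliss score = (M-E)/(1-Fa).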
SMILES,"growth inhibition by drug plus 177Lu-lilotomab satetraxetan (10 nM, time (day): 3)","growth inhibition by drug plus 177Lu-lilotomab satetraxetan (10 nM, time (day): 4)","growth inhibition by drug plus 177Lu-lilotomab satetraxetan (10 nM, time (day): 5)","growth inhibition by drug plus 177Lu-lilotomab satetraxetan (10 nM, time (day): 6)","growth inhibition by drug plus 177Lu-lilotomab satetraxetan (100 nM, time (day): 3)","growth inhibition by drug plus 177Lu-lilotomab satetraxetan (100 nM, time (day): 4)","growth inhibition by drug plus 177Lu-lilotomab satetraxetan (100 nM, time (day): 5)","growth inhibition by drug plus 177Lu-lilotomab satetraxetan (100 nM, time (day): 6)"
CC(C)C[C@H](NC(=O)[C@@H](O)[C@H](N)Cc1ccccc1)C(=O)O [Ubenimex (Bestatin)],0.428,0.535,0.552,0.573,0.504,0.54,0.554,0.541
CC[C@H](Nc1ncnc2[nH]cnc12)c1nc2cccc(F)c2c(=O)n1-c1ccccc1,0.367,0.448,0.484,0.5,0.575,0.541,0.554,0.546
C/C(=C\C(=O)Nc1ccccc1C(=O)O)c1ccc2ccccc2c1,0.404 and 0.42,0.545 and 0.538,0.571 and 0.547,0.581 and 0.558,0.399 and 0.427,0.502 and 0.474,0.502 and 0.482,0.484 and 0.467
COc1ccc(-c2oc3cc(OC)ccc3c2C(=O)c2ccc(C#N)cc2)cc1,0.441,0.559,0.571,0.572,0.391,0.503,0.507,0.483
O=C1c2ccccc2C(=O)c2c(NCCc3ccc(O)cc3)ccc(NCCc3ccc(O)cc3)c21,0.317,0.429,0.456,0.479,0.329,0.437,0.433,0.44
